Test results as given in the supplement of paper PMC10849652.
Targets with a hit are over-represented here; the source holds about 7,900 in all. About 0.6% of all pairs of compound and target were hits.

Key:
Assay in all cases: log2 fold change, soluble protein after heating vs DMSO (PISA); higher = thermal stabilisation; K562 cells, 10 uM, 30 min; active = over 0.2 and 3.5 SD of the protein, either way, in both replicates (recomputed)
[1] = compound: NC(=O)Nc1cc(-c2cccc(F)c2)sc1C(=O)N[C@H]1CCCNC1
Method in brief: (§1)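 K562 cells at 2×10^6 cells/mL were treated for 30 min with 10 μM compound, and aliquots were heated for 3 min over 48°C-58°C before pooling. Extraction used PBS with 0.5% NP-40 at 4°C, and soluble protein was the supernatant after 21,000xg for 90 min, measured by TMTpro 16plex LC-MS/MS with channel sums equalised. Thermal stability values, relative to control samples and from duplicates, are log2 fold changes.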

[2] = compound: NC(=O)c1cnc(N[C@@H]2CCCC[C@@H]2N)nc1Nc1cccc(-n2nccn2)c1
Method in brief: as §1

[3] = compound: NC1(c2ccc(-c3nc4ccn5c(=O)[nH]nc5c4cc3-c3ccccc3)cc2)CCC1
Method in brief: as §1

[4] = compound: NCC(=O)Nc1ccc(-n2nc(C(F)(F)F)cc2-c2ccc3c(ccc4ccccc43)c2)cc1
Method in brief: as §1

entinostat = compound: Nc1ccccc1NC(=O)c1ccc(CNC(=O)OCc2cccnc2)cc1 [entinostat]
Method in brief: as §1

silmitasertib = compound: O=C(O)c1ccc2c(c1)nc(Nc1cccc(Cl)c1)c1ccncc12 [silmitasertib]
Method in brief: as §1

[5] = compound: O=C1NC(=O)C(c2cnc3ccccn23)=C1c1cn2c3c(cc(F)cc13)CN(C(=O)N1CCCCC1)CC2
Method in brief: as §1

vorinostat = compound: O=C(CCCCCCC(=O)Nc1ccccc1)NO [vorinostat]
Method in brief: as §1

citarinostat = compound: O=C(CCCCCCNC(=O)c1cnc(N(c2ccccc2)c2ccccc2Cl)nc1)NO [citarinostat]
Method in brief: as §1

[6] = compound: c1cc(OCCN2CCCCC2)cc(-c2n[nH]c3ccc(-c4nnc[nH]4)cc23)c1
Method in brief: as §1

entospletinib = compound: c1cn2cc(-c3ccc4cn[nH]c4c3)nc(Nc3ccc(N4CCOCC4)cc3)c2n1 [entospletinib]
Method in brief: as §1

Measured: log2 fold change

NA isoform 3 (UniProt Q4G0T1)
UniProt Q4G0T1, sequence (Q4G0T1 whole entry, looked up): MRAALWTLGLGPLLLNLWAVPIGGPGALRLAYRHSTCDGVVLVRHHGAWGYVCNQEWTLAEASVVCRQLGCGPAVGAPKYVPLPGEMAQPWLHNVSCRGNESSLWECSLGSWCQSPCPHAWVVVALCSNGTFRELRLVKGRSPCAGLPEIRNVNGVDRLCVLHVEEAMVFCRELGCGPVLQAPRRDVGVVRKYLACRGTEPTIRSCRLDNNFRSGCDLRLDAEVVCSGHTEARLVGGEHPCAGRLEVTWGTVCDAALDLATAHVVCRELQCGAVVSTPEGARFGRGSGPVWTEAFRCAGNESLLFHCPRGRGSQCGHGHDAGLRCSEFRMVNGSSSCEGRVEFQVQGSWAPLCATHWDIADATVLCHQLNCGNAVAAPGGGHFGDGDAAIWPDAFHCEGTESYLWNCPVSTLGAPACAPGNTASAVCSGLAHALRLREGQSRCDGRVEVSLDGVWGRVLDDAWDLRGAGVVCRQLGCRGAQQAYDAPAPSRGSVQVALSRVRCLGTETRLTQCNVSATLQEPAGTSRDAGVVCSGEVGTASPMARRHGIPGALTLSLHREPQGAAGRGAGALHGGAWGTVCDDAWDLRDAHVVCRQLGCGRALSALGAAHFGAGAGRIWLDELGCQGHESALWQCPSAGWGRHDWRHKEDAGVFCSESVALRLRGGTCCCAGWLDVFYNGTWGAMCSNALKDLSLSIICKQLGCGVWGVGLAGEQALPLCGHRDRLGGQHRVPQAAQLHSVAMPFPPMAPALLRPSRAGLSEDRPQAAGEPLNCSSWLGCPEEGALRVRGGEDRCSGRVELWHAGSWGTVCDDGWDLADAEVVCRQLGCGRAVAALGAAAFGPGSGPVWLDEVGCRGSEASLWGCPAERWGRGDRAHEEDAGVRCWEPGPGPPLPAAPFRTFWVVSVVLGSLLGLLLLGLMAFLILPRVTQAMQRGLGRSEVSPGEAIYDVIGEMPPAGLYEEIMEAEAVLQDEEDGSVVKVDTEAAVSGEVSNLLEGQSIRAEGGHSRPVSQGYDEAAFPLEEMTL
inactive: [1] -0.114 | [2] -0.207 | [3] 0.015 | [4] -0.02 | entinostat 0.01 | silmitasertib 0.037

NCK1 (UniProt P16333)
inactive: [1] -0.118 | [2] -0.247 | [3] -0.056 | [4] -0.112 | entinostat 0.085 | silmitasertib 0.077 | [5] -0.194

NIPSNAP3B (UniProt Q9BS92)
UniProt Q9BS92, sequence (Q9BS92 whole entry, looked up): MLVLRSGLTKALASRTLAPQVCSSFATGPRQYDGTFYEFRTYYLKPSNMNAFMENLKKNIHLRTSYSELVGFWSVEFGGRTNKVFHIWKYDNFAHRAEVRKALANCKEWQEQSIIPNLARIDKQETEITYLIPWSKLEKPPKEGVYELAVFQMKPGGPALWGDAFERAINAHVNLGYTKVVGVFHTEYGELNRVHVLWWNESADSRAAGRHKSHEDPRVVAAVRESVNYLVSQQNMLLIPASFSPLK
inactive: [1] 0.279 | [2] 0.011 | [3] -0.069 | [4] 0.053 | entinostat -0.001 | vorinostat -0.064 | citarinostat 0.137 | silmitasertib -0.022 | [6] -0.09 | entospletinib -0.03

NCBP2AS2 (UniProt Q69YL0)
inactive: [1] -0.21 | [2] -0.161 | [3] -0.312 | [4] -0.157 | entinostat -0.004 | vorinostat 0.024 | citarinostat 0 | silmitasertib 0.024 | [6] -0.046 | entospletinib -0.017

MLX (UniProt Q9UH92)
UniProt Q9UH92, sequence (Q9UH92 whole entry, looked up): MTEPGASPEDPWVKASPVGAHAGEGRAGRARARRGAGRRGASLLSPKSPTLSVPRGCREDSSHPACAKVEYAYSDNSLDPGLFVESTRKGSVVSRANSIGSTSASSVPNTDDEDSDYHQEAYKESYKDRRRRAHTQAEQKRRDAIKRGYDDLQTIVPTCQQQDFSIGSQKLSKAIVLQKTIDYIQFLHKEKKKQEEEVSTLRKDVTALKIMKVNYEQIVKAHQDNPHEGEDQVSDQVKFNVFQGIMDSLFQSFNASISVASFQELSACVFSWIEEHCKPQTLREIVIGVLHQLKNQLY
inactive: [1] 0.144 | [2] -0.115 | [3] -0.177 | entinostat 0.005 | vorinostat 0.095 | citarinostat 0.139 | silmitasertib -0.091 | [5] -0.086 | [6] -0.175 | entospletinib -0.17

MRFAP1 (UniProt Q9Y605)
UniProt Q9Y605, sequence (Q9Y605 whole entry, looked up): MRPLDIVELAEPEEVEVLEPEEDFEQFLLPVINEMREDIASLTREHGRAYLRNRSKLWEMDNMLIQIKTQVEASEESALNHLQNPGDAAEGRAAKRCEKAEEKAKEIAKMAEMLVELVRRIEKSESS
inactive: [1] 0.134 | [2] 0.01 | [3] 0.021 | [4] -0.082 | entinostat 0.014 | vorinostat 0.15 | citarinostat 0.133 | silmitasertib -0.019 | [6] -0.028 | entospletinib 0.005

OPHN1 (UniProt O60890)
inactive: [1] 0.073 | [2] -0.134 | [3] -0.056 | entinostat -0.084 | vorinostat 0.128 | citarinostat 0.021 | silmitasertib 0.031 | [5] -0.046 | [6] 0.094 | entospletinib -0.014

NSMCE4A (UniProt Q9NXX6)
inactive: [1] 0.181 | [2] 0.059 | [3] 0 | [4] -0.023 | entinostat -0.087 | vorinostat -0.155 | citarinostat -0.018 | silmitasertib 0.149 | [5] -0.038 | [6] -0.067 | entospletinib -0.048

MPHOSPH8 isoform 2 (UniProt Q99549)
inactive: [1] 0.257 | [2] 0.004 | [3] 0.161 | [4] -0.018 | entinostat -0.191 | silmitasertib -0.083 | [5] 0.189

OAT (UniProt P04181)
inactive: [1] -0.051 | [2] -0.076 | [3] -0.235 | [4] -0.058 | entinostat 0.029 | vorinostat 0.129 | citarinostat 0.131 | silmitasertib -0.036 | [5] -0.031 | [6] 0.006 | entospletinib -0.012

NA, A0A096LPI6
inactive: [1] 0.03 | [2] 0.04 | [3] -0.012 | [4] 0.016 | entinostat -0.006 | vorinostat -0.02 | citarinostat 0.022 | silmitasertib 0.024 | [5] -0.043 | [6] -0.015 | entospletinib 0.027

NUDCD2 (UniProt Q8WVJ2)
inactive: [1] -0.108 | [2] -0.099 | [3] -0.056 | [4] -0.172 | entinostat 0.028 | vorinostat 0.147 | citarinostat 0.007 | silmitasertib 0.063 | [5] -0.183 | [6] -0.044 | entospletinib -0.005

MT-ND1 (UniProt P03886)
UniProt P03886, sequence (P03886 whole entry, looked up): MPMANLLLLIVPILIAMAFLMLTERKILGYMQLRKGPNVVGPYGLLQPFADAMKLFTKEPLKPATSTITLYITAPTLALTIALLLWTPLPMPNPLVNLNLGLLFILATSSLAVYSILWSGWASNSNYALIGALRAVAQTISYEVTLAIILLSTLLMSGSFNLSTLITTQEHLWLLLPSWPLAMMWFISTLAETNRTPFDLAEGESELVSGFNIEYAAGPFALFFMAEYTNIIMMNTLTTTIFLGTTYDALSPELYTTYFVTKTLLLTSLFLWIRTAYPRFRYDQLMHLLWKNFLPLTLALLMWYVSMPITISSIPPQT
inactive: [1] 0.166 | [2] 0.244 | [3] -0.004 | [4] 0.289 | entinostat -0.051 | citarinostat 0.05 | silmitasertib 0.039 | [5] 0.1 | [6] -0.075 | entospletinib 0.1

NFATC2 (UniProt Q13469)
inactive: [1] -0.076 | [2] -0.203 | [3] -0.064 | [4] -0.075 | entinostat 0.147 | vorinostat -0.011 | citarinostat 0.101 | silmitasertib -0.078 | [5] -0.062 | [6] -0.258 | entospletinib -0.012

NBN (UniProt O60934)
UniProt O60934, sequence (O60934 whole entry, looked up): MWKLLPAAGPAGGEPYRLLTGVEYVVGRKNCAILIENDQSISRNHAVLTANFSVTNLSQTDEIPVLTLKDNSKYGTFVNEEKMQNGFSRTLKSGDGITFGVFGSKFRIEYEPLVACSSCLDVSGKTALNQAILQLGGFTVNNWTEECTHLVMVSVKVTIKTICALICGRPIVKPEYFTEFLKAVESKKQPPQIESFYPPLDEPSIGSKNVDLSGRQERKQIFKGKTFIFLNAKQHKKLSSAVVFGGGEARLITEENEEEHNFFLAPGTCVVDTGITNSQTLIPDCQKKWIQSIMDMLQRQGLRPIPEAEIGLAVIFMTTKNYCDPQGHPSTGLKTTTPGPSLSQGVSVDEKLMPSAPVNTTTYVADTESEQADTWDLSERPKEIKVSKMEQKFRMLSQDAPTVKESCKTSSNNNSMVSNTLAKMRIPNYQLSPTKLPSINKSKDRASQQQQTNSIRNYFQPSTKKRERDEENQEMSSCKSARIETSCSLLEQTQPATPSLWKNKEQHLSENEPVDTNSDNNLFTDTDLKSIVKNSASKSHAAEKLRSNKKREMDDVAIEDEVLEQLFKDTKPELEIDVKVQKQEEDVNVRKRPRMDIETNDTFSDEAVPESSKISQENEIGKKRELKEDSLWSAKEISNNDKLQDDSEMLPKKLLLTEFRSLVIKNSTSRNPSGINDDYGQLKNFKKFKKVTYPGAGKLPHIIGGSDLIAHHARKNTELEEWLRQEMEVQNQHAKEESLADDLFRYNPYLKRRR
inactive: [1] -0.021 | [2] -0.037 | [3] -0.078 | [4] -0.067 | entinostat 0.127 | vorinostat 0.091 | citarinostat 0.009 | silmitasertib -0.055 | [5] -0.104 | [6] 0 | entospletinib 0.009

NUMBL (UniProt Q9Y6R0)
UniProt Q9Y6R0, sequence (Q9Y6R0 whole entry, looked up): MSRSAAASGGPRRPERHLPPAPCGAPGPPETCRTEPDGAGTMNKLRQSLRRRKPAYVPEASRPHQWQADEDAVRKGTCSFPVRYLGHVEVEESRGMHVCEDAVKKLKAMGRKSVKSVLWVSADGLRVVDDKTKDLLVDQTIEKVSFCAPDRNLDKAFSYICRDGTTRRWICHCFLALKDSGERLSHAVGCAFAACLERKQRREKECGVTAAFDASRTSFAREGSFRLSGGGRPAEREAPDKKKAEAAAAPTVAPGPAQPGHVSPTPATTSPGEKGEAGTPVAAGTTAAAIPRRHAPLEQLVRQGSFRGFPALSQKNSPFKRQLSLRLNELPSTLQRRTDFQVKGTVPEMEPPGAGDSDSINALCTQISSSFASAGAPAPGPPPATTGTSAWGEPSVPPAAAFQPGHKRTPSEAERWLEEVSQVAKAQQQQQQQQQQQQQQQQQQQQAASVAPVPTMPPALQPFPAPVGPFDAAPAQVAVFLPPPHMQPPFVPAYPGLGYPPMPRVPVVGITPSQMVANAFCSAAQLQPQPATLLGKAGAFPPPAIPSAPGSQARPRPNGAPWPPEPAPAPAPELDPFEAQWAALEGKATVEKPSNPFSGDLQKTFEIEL
inactive: [1] -0.101 | [2] 0.016 | [3] -0.154 | [4] 0.002 | entinostat 0.01 | vorinostat 0.078 | silmitasertib -0.037 | [5] 0.016

MPP1 (UniProt Q00013)
inactive: [1] -0.083 | [2] -0.015 | [3] -0.159 | [4] -0.067 | entinostat 0.047 | vorinostat 0.093 | citarinostat 0.036 | silmitasertib 0.022 | [5] 0.027 | [6] -0.059 | entospletinib 0.056

MITF (UniProt O75030)
inactive: [1] -0.023 | [2] 0.021 | [3] -0.11 | [4] 0.302 | entinostat -0.048 | vorinostat 0.2 | citarinostat 0.083 | silmitasertib 0.071 | [6] -0.022 | entospletinib -0.085

NDUFA6 (UniProt P56556)
inactive: [1] -0.023 | [2] 0.028 | [3] -0.113 | [4] -0.083 | entinostat 0.056 | vorinostat 0.118 | citarinostat 0.036 | silmitasertib -0.016 | [5] -0.131 | [6] -0.011 | entospletinib -0.041

NAT14 (UniProt Q8WUY8)
inactive: [1] 0.038 | [2] -0.135 | [3] -0.108 | [4] -0.33 | entinostat -0.033 | citarinostat 0.04 | silmitasertib 0 | [5] -0.037 | [6] -0.108 | entospletinib 0.007

NPM3 (UniProt O75607)
UniProt O75607, sequence (O75607 whole entry, looked up): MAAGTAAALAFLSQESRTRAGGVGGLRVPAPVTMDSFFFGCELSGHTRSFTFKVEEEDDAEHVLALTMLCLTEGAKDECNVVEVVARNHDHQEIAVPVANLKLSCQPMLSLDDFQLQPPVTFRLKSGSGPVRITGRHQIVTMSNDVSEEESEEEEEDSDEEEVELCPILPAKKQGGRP
inactive: [1] 0.029 | [2] 0.02 | [3] 0.216 | [4] 0.017 | entinostat -0.019 | vorinostat -0.023 | citarinostat -0.059 | silmitasertib 0.137 | [6] -0.101 | entospletinib 0.008

NMRAL1 (UniProt Q9HBL8)
UniProt Q9HBL8, sequence (Q9HBL8 whole entry, looked up): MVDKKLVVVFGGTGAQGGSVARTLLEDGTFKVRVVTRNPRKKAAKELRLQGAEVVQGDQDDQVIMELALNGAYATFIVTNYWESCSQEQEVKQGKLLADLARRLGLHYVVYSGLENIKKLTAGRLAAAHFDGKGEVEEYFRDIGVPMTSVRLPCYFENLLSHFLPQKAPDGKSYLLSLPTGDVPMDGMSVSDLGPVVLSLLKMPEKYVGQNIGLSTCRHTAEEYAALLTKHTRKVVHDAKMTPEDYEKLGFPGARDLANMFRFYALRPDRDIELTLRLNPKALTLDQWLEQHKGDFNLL
inactive: [1] 0.391 | [3] 0.717 | [4] -0.16 | entinostat -0.052 | vorinostat -0.139 | citarinostat -0.151 | silmitasertib 0.018 | [5] -0.005 | [6] 0.374 | entospletinib 0.135
active: [2] 1.06

NIPSNAP2 (UniProt C9J7B1)
inactive: [1] -0.009 | [2] 0.175 | [3] -0.017 | entinostat 0.148 | silmitasertib 0.019

MRPS21 (UniProt P82921)
inactive: [1] -0.009 | [2] 0.137 | [3] -0.003 | [4] 0.095 | entinostat -0.004 | citarinostat 0.07 | silmitasertib -0.156 | [5] 0.024 | [6] -0.05 | entospletinib -0.031

NPC1L1 (UniProt Q9UHC9)
inactive: [1] 0.011 | [2] -0.038 | [3] -0.104 | [4] -0.024 | entinostat -0.011 | citarinostat 0.036 | silmitasertib -0.028 | [6] 0.054 | entospletinib -0.007

MYH16 (UniProt Q9H6N6)
UniProt Q9H6N6, sequence (Q9H6N6 whole entry, looked up): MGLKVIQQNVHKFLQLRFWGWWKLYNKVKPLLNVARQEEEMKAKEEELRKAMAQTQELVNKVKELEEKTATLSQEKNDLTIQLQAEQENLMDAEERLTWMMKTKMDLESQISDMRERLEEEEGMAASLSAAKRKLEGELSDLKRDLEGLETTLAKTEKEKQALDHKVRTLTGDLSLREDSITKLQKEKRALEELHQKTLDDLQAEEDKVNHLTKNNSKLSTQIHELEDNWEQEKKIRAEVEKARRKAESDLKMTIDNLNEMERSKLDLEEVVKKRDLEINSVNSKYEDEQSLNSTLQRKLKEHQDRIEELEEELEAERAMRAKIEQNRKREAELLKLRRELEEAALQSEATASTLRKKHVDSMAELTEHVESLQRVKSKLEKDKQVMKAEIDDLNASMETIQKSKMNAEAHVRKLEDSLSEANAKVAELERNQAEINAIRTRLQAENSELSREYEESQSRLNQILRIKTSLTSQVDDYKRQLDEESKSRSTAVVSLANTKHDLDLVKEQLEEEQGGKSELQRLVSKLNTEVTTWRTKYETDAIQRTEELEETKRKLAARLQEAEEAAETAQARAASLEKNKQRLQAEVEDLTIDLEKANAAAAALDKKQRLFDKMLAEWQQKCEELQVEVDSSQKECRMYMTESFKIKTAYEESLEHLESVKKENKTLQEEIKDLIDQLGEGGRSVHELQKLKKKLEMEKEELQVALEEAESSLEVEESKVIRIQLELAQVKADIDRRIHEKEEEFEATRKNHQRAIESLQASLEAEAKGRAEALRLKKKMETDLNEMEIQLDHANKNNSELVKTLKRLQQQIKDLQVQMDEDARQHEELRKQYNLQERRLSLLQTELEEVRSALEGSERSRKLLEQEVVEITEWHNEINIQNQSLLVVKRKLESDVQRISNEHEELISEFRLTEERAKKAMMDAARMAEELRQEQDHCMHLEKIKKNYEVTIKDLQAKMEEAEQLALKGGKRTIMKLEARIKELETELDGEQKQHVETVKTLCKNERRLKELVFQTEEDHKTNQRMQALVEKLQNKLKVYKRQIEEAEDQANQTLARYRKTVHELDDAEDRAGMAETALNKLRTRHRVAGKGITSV
inactive: [1] 0.467 | [2] 0.051 | [3] -0.057 | [4] 0.051 | entinostat 0.289 | vorinostat 0.291 | silmitasertib -0.044

NELFA (UniProt Q9H3P2)
inactive: [1] 0.038 | [2] -0.016 | [3] 0.142 | [4] -0.245 | entinostat 0.002 | vorinostat 0.061 | citarinostat -0.169 | silmitasertib 0.065 | [5] -0.183 | [6] 0.002 | entospletinib -0.005

ORC5 (UniProt O43913)
inactive: [1] -0.322 | [2] -0.188 | [3] -0.253 | [4] -0.058 | entinostat -0.101 | vorinostat 0.139 | citarinostat 0.039 | silmitasertib -0.072 | [6] -0.004 | entospletinib 0.012

NRDC isoform 2 (UniProt O43847)
inactive: [1] -0.01 | [2] -0.044 | [3] -0.057 | [4] -0.036 | entinostat 0.043 | vorinostat 0.04 | citarinostat 0.024 | silmitasertib 0.025 | [5] -0.05 | [6] -0.06 | entospletinib -0.005
